ChEMBL document CHEMBL1961873, “Compounds: GSK PKIS; Assays: Nanosyn kinase panel” (2012)
Values joined by “and” are separate entries in the source; they are usually repeats but may differ in a detail not shown here. Equal values may be shown once.

Key:
[1] = molecular target: Protein kinase C gamma type (Homo sapiens) (UniProt P05129); details: at 1 µM;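 note: each value is an averaged percent inhibition of the enzyme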
[2] = molecular target: T1, Protein kinase C iota type (Homo sapiens) (UniProt P41743); details: at 0.1 µM
T1 sequence (whole entry): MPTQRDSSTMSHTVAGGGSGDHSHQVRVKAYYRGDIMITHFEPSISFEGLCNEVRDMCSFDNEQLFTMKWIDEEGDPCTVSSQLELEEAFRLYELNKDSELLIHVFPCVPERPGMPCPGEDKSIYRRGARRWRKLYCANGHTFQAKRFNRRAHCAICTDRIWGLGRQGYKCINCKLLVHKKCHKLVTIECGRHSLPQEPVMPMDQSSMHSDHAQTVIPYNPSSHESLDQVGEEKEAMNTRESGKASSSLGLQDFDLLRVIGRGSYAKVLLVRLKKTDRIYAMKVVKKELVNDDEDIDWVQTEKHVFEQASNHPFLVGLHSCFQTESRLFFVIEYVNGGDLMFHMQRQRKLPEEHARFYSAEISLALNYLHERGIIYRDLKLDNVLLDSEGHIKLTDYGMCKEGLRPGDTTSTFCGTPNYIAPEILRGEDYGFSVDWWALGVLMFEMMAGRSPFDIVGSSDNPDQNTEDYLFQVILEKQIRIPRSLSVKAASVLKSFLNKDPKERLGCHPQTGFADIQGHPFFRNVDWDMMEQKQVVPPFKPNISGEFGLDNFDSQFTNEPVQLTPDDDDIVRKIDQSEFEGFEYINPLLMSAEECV

[3] = molecular target: T1, Protein kinase C iota type (Homo sapiens); details: at 1 µM
[4] = molecular target: Protein kinase C theta type (Homo sapiens) (UniProt Q04759); details: at 0.1 µM
[5] = molecular target: Protein kinase C theta type (Homo sapiens) (UniProt Q04759); details: at 1 µM
[6] = molecular target: Protein kinase C beta type (Homo sapiens) (UniProt P05771); details: at 0.1 µM
[7] = molecular target: Protein kinase C beta type (Homo sapiens) (UniProt P05771); details: at 1 µM
[8] = molecular target: T2, Serine/threonine-protein kinase D1 (Homo sapiens) (UniProt Q15139); details: at 0.1 µM
T2 sequence (whole entry): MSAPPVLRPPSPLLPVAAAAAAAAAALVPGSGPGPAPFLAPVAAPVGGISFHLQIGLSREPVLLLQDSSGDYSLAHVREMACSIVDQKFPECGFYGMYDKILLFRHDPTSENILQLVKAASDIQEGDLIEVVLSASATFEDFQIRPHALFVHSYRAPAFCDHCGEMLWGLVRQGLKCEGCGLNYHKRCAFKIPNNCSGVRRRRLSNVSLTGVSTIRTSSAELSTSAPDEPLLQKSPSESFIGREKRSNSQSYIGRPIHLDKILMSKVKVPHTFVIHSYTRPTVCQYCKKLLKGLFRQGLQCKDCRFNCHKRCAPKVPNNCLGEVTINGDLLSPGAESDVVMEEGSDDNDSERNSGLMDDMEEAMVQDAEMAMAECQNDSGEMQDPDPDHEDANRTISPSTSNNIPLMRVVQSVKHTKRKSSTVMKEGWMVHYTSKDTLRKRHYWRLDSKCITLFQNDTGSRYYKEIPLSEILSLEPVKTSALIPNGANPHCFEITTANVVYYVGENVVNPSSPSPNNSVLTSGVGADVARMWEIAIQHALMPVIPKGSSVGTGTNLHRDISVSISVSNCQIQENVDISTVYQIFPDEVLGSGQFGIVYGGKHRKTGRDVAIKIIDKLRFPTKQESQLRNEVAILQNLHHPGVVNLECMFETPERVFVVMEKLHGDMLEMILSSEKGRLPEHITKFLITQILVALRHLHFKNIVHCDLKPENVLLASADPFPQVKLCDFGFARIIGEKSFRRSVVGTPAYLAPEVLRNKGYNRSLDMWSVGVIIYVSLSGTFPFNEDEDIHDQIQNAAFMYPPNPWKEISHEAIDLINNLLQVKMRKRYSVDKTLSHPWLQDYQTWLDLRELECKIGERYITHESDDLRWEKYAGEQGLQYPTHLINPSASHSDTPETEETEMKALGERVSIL

[9] = molecular target: T2, Serine/threonine-protein kinase D1 (Homo sapiens); details: at 1 µM
[10] = molecular target: T3, Serine/threonine-protein kinase D2 (Homo sapiens) (UniProt Q9BZL6); details: at 0.1 µM
T3 sequence (whole entry): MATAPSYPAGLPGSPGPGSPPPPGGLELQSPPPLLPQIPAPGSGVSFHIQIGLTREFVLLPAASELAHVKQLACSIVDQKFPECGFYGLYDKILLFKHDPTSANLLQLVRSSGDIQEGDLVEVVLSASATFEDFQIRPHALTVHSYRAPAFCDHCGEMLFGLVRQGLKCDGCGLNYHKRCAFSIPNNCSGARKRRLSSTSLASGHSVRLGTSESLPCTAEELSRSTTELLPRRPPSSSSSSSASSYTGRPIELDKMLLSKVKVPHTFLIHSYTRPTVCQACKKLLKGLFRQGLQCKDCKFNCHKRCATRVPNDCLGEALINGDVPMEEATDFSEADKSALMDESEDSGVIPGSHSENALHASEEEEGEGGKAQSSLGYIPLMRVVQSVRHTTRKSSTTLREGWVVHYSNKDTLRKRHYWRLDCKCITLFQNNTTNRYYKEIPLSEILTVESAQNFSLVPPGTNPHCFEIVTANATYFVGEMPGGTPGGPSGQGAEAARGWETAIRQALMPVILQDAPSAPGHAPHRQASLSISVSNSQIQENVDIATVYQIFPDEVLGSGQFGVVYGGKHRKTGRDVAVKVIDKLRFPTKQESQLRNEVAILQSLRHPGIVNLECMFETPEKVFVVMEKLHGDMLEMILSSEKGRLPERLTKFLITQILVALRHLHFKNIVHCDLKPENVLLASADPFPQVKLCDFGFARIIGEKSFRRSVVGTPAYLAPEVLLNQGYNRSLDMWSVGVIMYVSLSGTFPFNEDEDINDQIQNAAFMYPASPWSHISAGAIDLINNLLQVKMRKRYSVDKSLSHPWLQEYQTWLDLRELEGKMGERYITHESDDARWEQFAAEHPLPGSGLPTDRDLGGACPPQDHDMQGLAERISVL

[11] = molecular target: T3, Serine/threonine-protein kinase D2 (Homo sapiens); details: at 1 µM
[12] = molecular target: T4, Serine/threonine-protein kinase D3 (Homo sapiens) (UniProt O94806); details: at 0.1 µM
T4 sequence (whole entry): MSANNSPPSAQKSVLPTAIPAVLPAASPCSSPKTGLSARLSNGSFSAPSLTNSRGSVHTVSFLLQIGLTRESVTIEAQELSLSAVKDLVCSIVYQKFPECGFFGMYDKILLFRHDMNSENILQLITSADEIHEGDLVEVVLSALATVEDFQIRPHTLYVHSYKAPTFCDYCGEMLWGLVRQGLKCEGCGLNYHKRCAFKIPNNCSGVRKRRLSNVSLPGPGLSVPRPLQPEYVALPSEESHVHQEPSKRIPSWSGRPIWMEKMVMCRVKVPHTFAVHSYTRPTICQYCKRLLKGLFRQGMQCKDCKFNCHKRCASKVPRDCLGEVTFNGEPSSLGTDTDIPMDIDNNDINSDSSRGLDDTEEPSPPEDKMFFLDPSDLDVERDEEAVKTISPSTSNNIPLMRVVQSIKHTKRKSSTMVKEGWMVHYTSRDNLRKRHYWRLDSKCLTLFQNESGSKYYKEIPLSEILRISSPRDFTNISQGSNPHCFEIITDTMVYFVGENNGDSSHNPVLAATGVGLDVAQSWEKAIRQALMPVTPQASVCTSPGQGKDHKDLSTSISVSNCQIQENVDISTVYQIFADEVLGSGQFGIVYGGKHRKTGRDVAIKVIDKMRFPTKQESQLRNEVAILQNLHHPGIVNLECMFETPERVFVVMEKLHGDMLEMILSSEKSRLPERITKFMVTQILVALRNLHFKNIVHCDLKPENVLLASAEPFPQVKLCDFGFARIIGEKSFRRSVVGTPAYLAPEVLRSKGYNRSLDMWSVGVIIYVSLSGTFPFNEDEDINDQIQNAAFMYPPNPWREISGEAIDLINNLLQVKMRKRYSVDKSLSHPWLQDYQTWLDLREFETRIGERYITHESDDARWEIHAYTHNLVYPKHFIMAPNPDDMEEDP

[13] = molecular target: T4, Serine/threonine-protein kinase D3 (Homo sapiens); details: at 1 µM
[14] = molecular target: T5, cGMP-dependent protein kinase 1 (Homo sapiens) (UniProt Q13976); details: at 0.1 µM
T5 sequence (whole entry): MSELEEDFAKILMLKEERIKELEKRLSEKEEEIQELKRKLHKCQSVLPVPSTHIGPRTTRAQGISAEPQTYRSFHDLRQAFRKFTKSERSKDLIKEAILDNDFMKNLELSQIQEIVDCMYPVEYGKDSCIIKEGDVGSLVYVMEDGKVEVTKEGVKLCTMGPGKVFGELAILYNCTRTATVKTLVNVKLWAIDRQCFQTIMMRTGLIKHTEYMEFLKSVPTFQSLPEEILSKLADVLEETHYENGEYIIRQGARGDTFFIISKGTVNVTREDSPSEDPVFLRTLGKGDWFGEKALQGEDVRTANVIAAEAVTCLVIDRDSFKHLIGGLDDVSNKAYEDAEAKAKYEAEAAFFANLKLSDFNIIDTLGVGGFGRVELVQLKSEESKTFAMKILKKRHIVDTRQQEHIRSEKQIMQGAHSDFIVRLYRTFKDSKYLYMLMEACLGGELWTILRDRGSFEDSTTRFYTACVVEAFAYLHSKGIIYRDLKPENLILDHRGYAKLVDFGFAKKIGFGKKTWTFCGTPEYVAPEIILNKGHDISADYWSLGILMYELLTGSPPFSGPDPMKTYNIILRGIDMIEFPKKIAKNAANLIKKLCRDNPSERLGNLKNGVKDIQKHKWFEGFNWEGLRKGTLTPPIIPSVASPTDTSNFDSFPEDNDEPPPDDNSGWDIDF

[15] = molecular target: T5, cGMP-dependent protein kinase 1 (Homo sapiens); details: at 1 µM
[16] = molecular target: T6, cGMP-dependent protein kinase 2 (Homo sapiens) (UniProt Q13237); details: at 0.1 µM
T6 sequence (whole entry): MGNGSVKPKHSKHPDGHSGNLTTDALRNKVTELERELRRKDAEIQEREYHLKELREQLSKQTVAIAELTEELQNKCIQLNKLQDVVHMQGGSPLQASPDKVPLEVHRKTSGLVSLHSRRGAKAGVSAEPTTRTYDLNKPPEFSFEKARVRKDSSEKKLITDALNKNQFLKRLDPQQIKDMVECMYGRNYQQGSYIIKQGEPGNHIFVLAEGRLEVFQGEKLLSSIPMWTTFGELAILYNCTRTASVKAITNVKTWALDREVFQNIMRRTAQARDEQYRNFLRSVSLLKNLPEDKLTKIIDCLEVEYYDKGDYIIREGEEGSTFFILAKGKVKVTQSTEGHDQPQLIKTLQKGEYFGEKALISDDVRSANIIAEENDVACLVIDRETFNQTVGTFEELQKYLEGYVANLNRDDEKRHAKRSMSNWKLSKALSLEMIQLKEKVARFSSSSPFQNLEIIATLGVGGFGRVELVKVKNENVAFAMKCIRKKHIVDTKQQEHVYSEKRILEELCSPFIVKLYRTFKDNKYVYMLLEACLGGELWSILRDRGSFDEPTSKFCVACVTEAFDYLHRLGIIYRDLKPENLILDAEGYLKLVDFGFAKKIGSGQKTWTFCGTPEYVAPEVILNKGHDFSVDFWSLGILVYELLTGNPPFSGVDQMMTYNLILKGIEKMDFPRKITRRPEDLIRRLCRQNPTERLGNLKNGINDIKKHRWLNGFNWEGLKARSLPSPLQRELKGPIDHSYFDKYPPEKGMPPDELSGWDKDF

[17] = molecular target: T6, cGMP-dependent protein kinase 2 (Homo sapiens); details: at 1 µM
[18] = molecular target: T7, cAMP-dependent protein kinase catalytic subunit PRKX (Homo sapiens) (UniProt P51817); details: at 0.1 µM
T7 sequence (whole entry): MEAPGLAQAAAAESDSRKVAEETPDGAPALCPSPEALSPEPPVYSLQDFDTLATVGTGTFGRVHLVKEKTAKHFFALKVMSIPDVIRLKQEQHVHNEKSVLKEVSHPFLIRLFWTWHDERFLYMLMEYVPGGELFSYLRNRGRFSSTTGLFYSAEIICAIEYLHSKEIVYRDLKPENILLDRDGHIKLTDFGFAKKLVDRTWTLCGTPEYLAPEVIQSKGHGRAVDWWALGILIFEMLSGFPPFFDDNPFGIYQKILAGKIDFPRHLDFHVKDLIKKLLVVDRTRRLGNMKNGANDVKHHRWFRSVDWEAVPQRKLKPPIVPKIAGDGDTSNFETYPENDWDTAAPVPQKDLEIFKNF

[19] = molecular target: T7, cAMP-dependent protein kinase catalytic subunit PRKX (Homo sapiens); details: at 1 µM
[20] = molecular target: Rho-associated protein kinase 1 (Homo sapiens) (UniProt Q13464); details: at 0.1 µM;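 note: values are mean percent inhibition of ROCK1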
Chain of Rho-associated protein kinase 1 (Homo sapiens) (Q13464 2-1354 limits assumed): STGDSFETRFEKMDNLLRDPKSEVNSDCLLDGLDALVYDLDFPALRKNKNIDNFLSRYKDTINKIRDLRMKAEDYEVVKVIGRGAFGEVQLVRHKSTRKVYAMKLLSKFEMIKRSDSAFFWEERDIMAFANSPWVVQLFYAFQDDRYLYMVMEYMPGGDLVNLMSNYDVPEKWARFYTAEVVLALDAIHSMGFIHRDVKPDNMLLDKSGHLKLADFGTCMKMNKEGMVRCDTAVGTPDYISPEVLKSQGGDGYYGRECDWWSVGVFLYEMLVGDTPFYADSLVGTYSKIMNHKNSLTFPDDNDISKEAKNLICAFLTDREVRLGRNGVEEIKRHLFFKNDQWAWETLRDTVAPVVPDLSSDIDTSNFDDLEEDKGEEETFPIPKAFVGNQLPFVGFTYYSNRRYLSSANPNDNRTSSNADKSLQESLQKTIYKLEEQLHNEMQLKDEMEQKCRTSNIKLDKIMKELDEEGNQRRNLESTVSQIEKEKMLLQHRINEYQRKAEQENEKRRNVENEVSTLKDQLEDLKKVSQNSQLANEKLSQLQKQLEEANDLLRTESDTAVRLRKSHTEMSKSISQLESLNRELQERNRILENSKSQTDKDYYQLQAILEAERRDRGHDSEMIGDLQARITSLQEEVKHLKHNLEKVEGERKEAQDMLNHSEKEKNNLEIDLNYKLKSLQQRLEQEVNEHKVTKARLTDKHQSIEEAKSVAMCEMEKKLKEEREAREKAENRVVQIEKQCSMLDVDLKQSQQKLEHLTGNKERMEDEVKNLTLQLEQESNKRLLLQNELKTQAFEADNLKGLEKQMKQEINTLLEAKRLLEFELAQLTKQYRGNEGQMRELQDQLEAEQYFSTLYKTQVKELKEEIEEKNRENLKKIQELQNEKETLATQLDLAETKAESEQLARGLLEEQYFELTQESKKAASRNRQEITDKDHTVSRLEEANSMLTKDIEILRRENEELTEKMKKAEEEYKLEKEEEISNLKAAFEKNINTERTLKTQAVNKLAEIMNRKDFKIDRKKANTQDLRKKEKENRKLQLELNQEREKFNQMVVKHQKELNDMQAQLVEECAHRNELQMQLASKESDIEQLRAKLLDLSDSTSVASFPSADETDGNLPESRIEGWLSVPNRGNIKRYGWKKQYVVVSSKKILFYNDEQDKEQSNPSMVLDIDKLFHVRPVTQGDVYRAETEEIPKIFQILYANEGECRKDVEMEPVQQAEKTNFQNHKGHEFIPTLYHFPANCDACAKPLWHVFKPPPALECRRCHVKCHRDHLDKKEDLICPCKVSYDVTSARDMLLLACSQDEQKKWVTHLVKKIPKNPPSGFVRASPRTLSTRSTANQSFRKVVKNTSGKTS

Chain of Protein kinase C theta type (Homo sapiens) (Q04759 whole entry, looked up): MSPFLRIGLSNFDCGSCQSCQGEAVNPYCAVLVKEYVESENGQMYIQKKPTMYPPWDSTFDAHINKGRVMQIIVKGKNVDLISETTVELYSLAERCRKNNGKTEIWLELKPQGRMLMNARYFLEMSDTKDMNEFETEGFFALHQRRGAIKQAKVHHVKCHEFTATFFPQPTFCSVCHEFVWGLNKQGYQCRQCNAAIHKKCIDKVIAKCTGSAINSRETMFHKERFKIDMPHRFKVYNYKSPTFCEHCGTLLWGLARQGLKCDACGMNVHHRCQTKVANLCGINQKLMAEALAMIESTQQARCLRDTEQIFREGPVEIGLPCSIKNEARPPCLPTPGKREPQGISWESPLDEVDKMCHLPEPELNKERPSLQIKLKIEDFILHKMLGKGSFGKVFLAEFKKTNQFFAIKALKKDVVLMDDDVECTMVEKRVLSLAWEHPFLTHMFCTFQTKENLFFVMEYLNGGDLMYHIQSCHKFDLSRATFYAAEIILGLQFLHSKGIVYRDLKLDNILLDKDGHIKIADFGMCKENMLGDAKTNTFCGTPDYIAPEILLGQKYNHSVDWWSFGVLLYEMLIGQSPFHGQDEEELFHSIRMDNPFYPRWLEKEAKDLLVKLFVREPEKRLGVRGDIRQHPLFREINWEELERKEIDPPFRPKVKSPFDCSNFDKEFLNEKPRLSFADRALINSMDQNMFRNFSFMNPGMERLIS
Chain of Protein kinase C beta type (Homo sapiens) (P05771 2-671 limits assumed): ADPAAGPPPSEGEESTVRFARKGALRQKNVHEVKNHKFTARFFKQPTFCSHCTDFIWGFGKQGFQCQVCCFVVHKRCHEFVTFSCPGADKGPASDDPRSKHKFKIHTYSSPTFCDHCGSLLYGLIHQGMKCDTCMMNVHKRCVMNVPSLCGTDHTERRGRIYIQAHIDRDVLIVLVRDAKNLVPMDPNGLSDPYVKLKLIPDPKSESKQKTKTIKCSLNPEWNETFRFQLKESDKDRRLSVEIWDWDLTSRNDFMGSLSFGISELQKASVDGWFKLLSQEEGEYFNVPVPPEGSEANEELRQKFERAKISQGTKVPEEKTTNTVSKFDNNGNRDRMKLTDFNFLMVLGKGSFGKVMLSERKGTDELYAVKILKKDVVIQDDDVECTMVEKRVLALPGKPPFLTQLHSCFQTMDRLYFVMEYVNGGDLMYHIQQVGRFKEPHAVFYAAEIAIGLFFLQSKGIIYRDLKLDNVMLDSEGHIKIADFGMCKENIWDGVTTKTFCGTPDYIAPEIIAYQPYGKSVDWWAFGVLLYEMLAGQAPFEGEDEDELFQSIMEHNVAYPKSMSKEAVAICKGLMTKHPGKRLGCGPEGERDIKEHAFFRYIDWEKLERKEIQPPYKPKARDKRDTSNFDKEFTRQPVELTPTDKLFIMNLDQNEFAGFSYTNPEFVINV

Row | SMILES | inhibition [1] | inhibition [2] | inhibition [3] | inhibition [4] | inhibition [5] | inhibition [6] | inhibition [7] | inhibition [8] | inhibition [9] | inhibition [10] | inhibition [11] | inhibition [12] | inhibition [13] | inhibition [14] | inhibition [15] | inhibition [16] | inhibition [17] | inhibition [18] | inhibition [19] | inhibition [20]
1 | Cc1cc(O)cc(C)c1/C=C/c1cncc(C(=O)OC(C)(C)C)c1 | 2.62% | 2.97% | 0.22% | 1.48% | 1.91% | 1.37% | 1.05% | 2.14% | 2.96% | 1.79% | 1.78% | 2.12% | 2.64% | 3.26% | 3.58% | 1.21% | 2.65% | 3.57% | 6.36% | 2.92%
2 | COc1ccc(Nc2ncc(-c3ccccc3)o2)cc1OC | 1.49% | -0.08% | 0.61% | -0.85% | -0.93% | -0.24% | 1.4% | 0.41% | 2.5% | 0.6% | 3.42% | 0.5% | 2.14% | 0.71% | 3.32% | 0.93% | 3.83% | -0.11% | -0.56% | -0.21%
3 | CN1CCC(C(=O)Nc2n[nH]c3nc(-c4ccc(O)cc4)c(Br)cc23)CC1 | 7.76% and 8.57% | 3.63% and -0.08% | 8.06% and 5.91% | 2.17% and 0.5% | 7.83% and 2.97% | 6.51% and 5.4% | 30.5% and 31.2% | 1.71% and 3.32% | 5.76% and 5.75% | 1.9% and 3.95% | 4.6% and 3.02% | 1.49% and 1.43% | 3.3% and 2.68% | 2.6% and 0.38% | 8.03% and 6.39% | 2.67% and 0.36% | 8.41% and 4.33% | 3.06% and 1.23% | 6.6% and 1.62% | 1.28% and -0.29%
